Compound activity (PubChem)
The full list was thinned out, with hits kept by preference.
STK33 inh = STK33 kinase inhibitors, primary screen, biochemical, luminescence, ADP-Glo, MBP substrate; inhibition, % at 12.5 µM; Serine/threonine-protein kinase 33 (Homo sapiens), Q9BYT3; actives 0.44% (n = 27,000); in the data active means inhibition above about 20%; inconclusive means no clear call, values can overlap the other calls
Target sequence (Q9BYT3 whole entry, looked up): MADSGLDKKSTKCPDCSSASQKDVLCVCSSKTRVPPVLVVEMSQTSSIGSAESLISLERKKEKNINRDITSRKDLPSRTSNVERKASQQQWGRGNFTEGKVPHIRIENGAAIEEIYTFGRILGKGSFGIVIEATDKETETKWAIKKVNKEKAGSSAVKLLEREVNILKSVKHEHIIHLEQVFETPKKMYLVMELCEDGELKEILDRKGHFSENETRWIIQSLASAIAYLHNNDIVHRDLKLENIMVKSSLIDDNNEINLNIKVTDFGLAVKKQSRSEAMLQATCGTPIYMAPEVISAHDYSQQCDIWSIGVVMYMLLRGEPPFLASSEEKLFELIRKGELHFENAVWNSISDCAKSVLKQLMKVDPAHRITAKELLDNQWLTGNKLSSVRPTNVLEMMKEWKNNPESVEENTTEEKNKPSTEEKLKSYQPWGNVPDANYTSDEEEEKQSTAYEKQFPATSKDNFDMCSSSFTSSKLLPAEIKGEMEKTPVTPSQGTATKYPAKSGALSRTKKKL
PD-1 reversal = activators reversing PD-1 mediated T-cell inhibition, primary screen, luminescence, primary human CD4 T cells, PD-L1 beads; activation, % (concentration not given with the values); AID 2316, 2010; 29,000 tested, under 10 active; CellTiter-Glo 96 h; call rule not given here
NOMO-1 viab = NOMO-1 AML cell viability reduction, primary screen, STK33 inhibitor project, CellTiter-Glo luminescence | AID 2330, 2010 | actives 7.5% (n = 37,000) | NOMO-1 AML viability, 72 h | inhibition, % (no concentration beside the values); in the data active means inhibition above about 80%; inconclusive means no clear call, values can overlap the other calls
Large screens that a line does not name were inactive.

Cc1noc(C)c1S(=O)(=O)N(C)C[C@H]1Oc2ccc(NC(=O)Nc3ccccc3)cc2CC(=O)N([C@@H](C)CO)C[C@H]1C	none (no result: PD-1 reversal)
COc1ccc(NC(=O)CSc2nc(-c3ccccc3)cc(C(F)(F)F)n2)c([N+](=O)[O-])c1	none
O=C(CC1(O)C(=O)N(CCOc2ccccc2)c2ccccc21)c1ccc2c(c1)CCCC2 (stereo not given)	none
Cc1ccc(S(=O)(=O)N(C)C[C@@H]2Oc3ccc(NC(=O)Nc4ccc5c(c4)OCO5)cc3CC(=O)N([C@H](C)CO)C[C@H]2C)cc1	none
C[C@H](CO)N1C[C@H](C)[C@H](CN(C)Cc2ccccc2)Oc2ccc(NC(=O)Nc3ccc(C(F)(F)F)cc3)cc2CC1=O	NOMO-1 viab inconclusive
COc1ccc(Cl)cc1Nc1nc(N)nc(-c2cc3ccccc3o2)n1	NOMO-1 viab 95 (no result: PD-1 reversal)
C[C@H](CO)N1C[C@H](C)[C@@H](CN(C)CC2CCCCC2)Oc2ccc(NC(=O)CCCCCC(=O)Nc3ccccc3N)cc2C1=O	none (no result: STK33 inh)
C[C@H]1CN([C@@H](C)CO)C(=O)c2cccc(NC(=O)Nc3ccc(C(F)(F)F)cc3)c2O[C@@H]1CN(C)Cc1ccc(C(=O)O)cc1	none (no result: STK33 inh, PD-1 reversal)
C[C@@H]1CN([C@H](C)CO)C(=O)Cc2cc(NC(=O)Nc3ccc(C(F)(F)F)cc3)ccc2O[C@H]1CN(C)Cc1ccccc1	none
CN(C)S(=O)(=O)c1ccc2c(c1)/C(=C/c1cc3c([nH]1)CCCC3)C(=O)N2	none
C[C@@H]1CN([C@H](C)CO)C(=O)c2cccc(NS(C)(=O)=O)c2O[C@H]1CN(C)S(=O)(=O)c1ccc(F)cc1	none (no result: STK33 inh)
COc1ccc(/C=C/C(=O)c2c(OC)cc(OC)c(CC=C(C)C)c2OC)cc1	none
COC(=O)c1ccc(C)c(NC(=O)CN(c2ccc(F)cc2)S(C)(=O)=O)c1	NOMO-1 viab 98.3
O=C1c2cccc(O)c2C(=O)c2c(O)cccc21	STK33 inh 27 (no result: PD-1 reversal)
COC(=O)CSc1ncnc2c1sc1nc3c(cc12)COC(C)(C)C3	none (no result: PD-1 reversal)
O=C(NCc1ccco1)C1CC(c2ccccc2O)=NO1 (stereo not given)	none (no result: PD-1 reversal)
C[C@@H]1CCCCO[C@H](CN(C)C)[C@@H](C)CN([C@H](C)CO)C(=O)c2cc(NS(=O)(=O)c3ccc(F)cc3)ccc2O1	none (no result: STK33 inh, PD-1 reversal)
Cc1onc(-c2c(Cl)cccc2Cl)c1C(=O)ON1C(=O)CCC1=O	none (no result: STK33 inh)
C[C@H]1CN([C@@H](C)CO)C(=O)Cc2cc(N(C)C)ccc2O[C@H]1CN(C)Cc1ccccc1	none
COc1ccc(S(=O)(=O)NCc2ccccc2)cc1-c1nnc2c3ccccc3c(C)nn12	NOMO-1 viab 115.7 (no result: PD-1 reversal)
CC1(C)CC[C@]2(C(=O)O[C@@H]3O[C@H](CO[C@@H]4O[C@H](CO)[C@@H](O)[C@H](O)[C@H]4O)[C@@H](O)[C@H](O)[C@H]3O)CC[C@]3(C)C(=CCC4[C@@]5(C)CC[C@H](O[C@@H]6OC[C@H](O)[C@H](O)[C@H]6O)C(C)(C)C5CC[C@]43C)[C@@H]2C1 (stereo not given in full)	none (no result: PD-1 reversal, NOMO-1 viab)
C[C@H]1CN([C@@H](C)CO)C(=O)c2cc(NC(=O)CCC(F)(F)F)ccc2O[C@@H]1CN(C)S(=O)(=O)c1ccc(Cl)cc1	none
Cc1ccc(S(=O)(=O)Nc2cccc3c2O[C@@H](CN(C)S(=O)(=O)c2cccs2)[C@@H](C)CN([C@H](C)CO)C3=O)cc1	none (no result: STK33 inh)
O=C(O)CC1CCC(CC(O)/C=C\C/C=C\CCCCCO)O1 (stereo not given)	NOMO-1 viab 117
C[C@@H]1CN([C@H](C)CO)C(=O)c2cc(N(C)C)ccc2O[C@H]1CN(C)Cc1ccc(Cl)c(Cl)c1	NOMO-1 viab 96.7 (no result: STK33 inh)
C[C@H](CO)N1C[C@H](C)[C@H](CN(C)S(=O)(=O)c2ccc(Cl)cc2)Oc2c(NC(=O)C3CC3)cccc2C1=O	none (no result: STK33 inh)
C[C@@H]1CN([C@H](C)CO)C(=O)c2cc(NC(=O)Nc3ccccc3)ccc2O[C@@H]1CN(C)C(=O)Nc1ccc(C(F)(F)F)cc1	NOMO-1 viab 87 (no result: STK33 inh)
CC(C)(C)c1ccc(C(=O)Nc2ccc(NC(=O)c3ccccc3F)cc2)cc1	NOMO-1 viab 125 (no result: STK33 inh)
O=C(CSc1ccccn1)Nc1c(C(=O)c2ccc(F)cc2)oc2ccccc12	none (no result: PD-1 reversal)
C[C@]12CCC(=O)C=C1CC[C@@H]1C2CC[C@@]2(C)C1CC[C@@H]2C(=O)CO (stereo not given in full)	none
Cc1ccc([N+](=O)[O-])cc1N(CC(=O)Nc1ccc(I)cc1)S(C)(=O)=O	NOMO-1 viab 121
Cc1coc(C)c1C(=O)CC1(O)C(=O)N(CCc2ccccc2)c2ccccc21 (stereo not given)	none
Cc1ccccc1-c1nnc(SCC(=O)Nc2ccc(Br)cc2F)n1C	none
C[C@@H]1CN([C@@H](C)CO)C(=O)c2cccc(NC(=O)c3nc4ccccc4s3)c2O[C@H]1CN(C)Cc1ccc(C(=O)Nc2ccccc2N)cc1	NOMO-1 viab 118.4 (no result: STK33 inh)
c1ccc(Cn2c(SCCN3CCOCC3)nc3ccccc32)cc1	none
CS(=O)(=O)N(CC(=O)Nc1ccc(Cl)c(Cl)c1)c1cc(Cl)cc(Cl)c1	none
C=C1C(=O)O[C@@H]2[C@H]1[C@H](O)C[C@]1(C)[C@@H](O)CC=C(C)[C@@H]21	NOMO-1 viab 114.9
C[C@H](CO)N1C[C@H](C)[C@H](CN(C)Cc2ccc(Oc3ccccc3)cc2)Oc2ccc(NS(=O)(=O)c3ccc(F)cc3)cc2CC1=O	NOMO-1 viab 126.2
Cc1ccc(S(=O)(=O)Nc2cccc3c2O[C@H](CN(C)Cc2ccc(Oc4ccccc4)cc2)[C@@H](C)CN([C@@H](C)CO)C3=O)cc1	none (no result: STK33 inh)
O=C(O)CSc1nnc2n(CCc3ccccc3)c(=O)c3c4c(sc3n12)CCCC4	none (no result: PD-1 reversal)
COc1cc(NC(=O)COc2cc(C)ccc2C)c(C(=O)O)cc1OC	none
COC(=O)c1ccc(Cl)c(NC(=O)CN(c2ccc(I)cc2)S(C)(=O)=O)c1	NOMO-1 viab 120.3
C[C@@H]1CN([C@@H](C)CO)C(=O)c2cc(NC(=O)Cc3cn(C)c4ccccc34)ccc2O[C@H]1CN(C)C(=O)Nc1ccc(F)cc1	none (no result: STK33 inh, PD-1 reversal)
Cc1cc(C(=O)CSc2nnc3ccccn23)c(C)n1Cc1ccccc1	none (no result: PD-1 reversal)
COc1cc2cc(Oc3ccc4ccc(=O)oc4c3)c(=O)oc2cc1OC1OC(COC(=O)CC(C)(O)CC(=O)O)C(O)C(O)C1O (stereo not given)	none
C[C@H](CO)N1C[C@H](C)[C@H](CN(C)Cc2ccc(-c3ccccc3)cc2)Oc2c(NC(=O)Nc3ccc(C(F)(F)F)cc3)cccc2C1=O	NOMO-1 viab 82 (no result: STK33 inh)
C[C@H]1CN([C@@H](C)CO)C(=O)c2cccc(NC(=O)Nc3ccc4c(c3)OCO4)c2O[C@@H]1CN(C)Cc1ccc2c(c1)OCO2	none (no result: STK33 inh, PD-1 reversal)
